Paper PMC11006913

Assays:
Assay in all cases: PBM; 200 nM protein, PBS
Conditions in all cases: dsDNA, one strand shown
[1] = biological target: HESX1 (Homo sapiens, UniProt Q9UBX0 95-180, R165K)
[2] = biological target: SHOX (Homo sapiens, UniProt O15266 103-189)
[3] = biological target: HESX1 (Homo sapiens, UniProt Q9UBX0 95-180)
[4] = biological target: SHOX (Homo sapiens, UniProt O15266 103-189, R173C)
[5] = biological target: HESX1 (Homo sapiens, UniProt Q9UBX0 95-180, R109Q)
[6] = biological target: HESX1 (Homo sapiens, UniProt Q9UBX0 95-180, P111T)
Chain of HESX1 (Homo sapiens, UniProt Q9UBX0 95-180, P111T) (Q9UBX0 95-180 P111T): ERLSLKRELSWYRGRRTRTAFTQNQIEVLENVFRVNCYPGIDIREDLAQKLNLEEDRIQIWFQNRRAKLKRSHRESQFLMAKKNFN

[7] = biological target: HESX1 (Homo sapiens, UniProt Q9UBX0 95-180, F115L)
Chain of HESX1 (Homo sapiens, UniProt Q9UBX0 95-180, F115L) (Q9UBX0 95-180 F115L): as the sequence (Q9UBX0 95-180 P111T) above, with T17P, F21L counted along it

[8] = biological target: ALX4 (Homo sapiens, UniProt Q9H161 200-286, Q225E)
Chain of ALX4 (Q9H161 200-286 Q225E): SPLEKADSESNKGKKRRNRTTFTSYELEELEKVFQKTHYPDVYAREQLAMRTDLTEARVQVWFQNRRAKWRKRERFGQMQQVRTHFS

[9] = biological target: MSX2 (Homo sapiens, UniProt P35548 130-214, R199I)
Chain of MSX2 (P35548 130-214 R199I): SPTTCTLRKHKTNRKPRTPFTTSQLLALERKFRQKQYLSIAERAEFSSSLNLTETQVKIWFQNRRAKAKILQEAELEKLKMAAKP

[10] = biological target: ALX1 (Homo sapiens, UniProt Q15699 118-204, L144V)
Chain of ALX1 (Homo sapiens, UniProt Q15699 118-204, L144V) (Q15699 118-204 L144V): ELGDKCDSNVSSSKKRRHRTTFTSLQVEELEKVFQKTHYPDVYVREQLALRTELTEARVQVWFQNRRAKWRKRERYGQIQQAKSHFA

[11] = biological target: ALX3 (Homo sapiens, UniProt O95076 139-225, N203Q)
Chain of ALX3 (Homo sapiens, UniProt O95076 139-225, N203Q) (O95076 139-225 N203Q): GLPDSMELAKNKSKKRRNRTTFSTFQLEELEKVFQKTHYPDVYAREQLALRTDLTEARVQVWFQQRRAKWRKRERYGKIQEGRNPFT

[12] = biological target: ALX1 (Homo sapiens, UniProt Q15699 118-204, L144R)
Chain of ALX1 (Homo sapiens, UniProt Q15699 118-204, L144R) (Q15699 118-204 L144R): as the sequence (Q15699 118-204 L144V) above, with V27R counted along it

[13] = biological target: ALX3 (Homo sapiens, UniProt O95076 139-225)
Chain of ALX3 (Homo sapiens, UniProt O95076 139-225) (O95076 139-225): as the sequence (O95076 139-225 N203Q) above, with Q65N counted along it

[14] = biological target: PROP1 (Homo sapiens, UniProt O75360 56-141, R99H)
Chain of PROP1 (Homo sapiens, UniProt O75360 56-141, R99H) (O75360 56-141 R99H): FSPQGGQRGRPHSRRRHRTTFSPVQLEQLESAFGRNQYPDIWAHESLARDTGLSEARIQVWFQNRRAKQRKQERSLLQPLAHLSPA

[15] = biological target: ALX3 (Homo sapiens, UniProt O95076 139-225, L168Q)
Chain of ALX3 (Homo sapiens, UniProt O95076 139-225, L168Q) (O95076 139-225 L168Q): as the sequence (O95076 139-225 N203Q) above, with L30Q, Q65N counted along it

[16] = biological target: ALX3 (Homo sapiens, UniProt O95076 139-225, L168V)
Chain of ALX3 (Homo sapiens, UniProt O95076 139-225, L168V) (O95076 139-225 L168V): as the sequence (O95076 139-225 N203Q) above, with L30V, Q65N counted along it

[17] = biological target: ALX1 (Homo sapiens, UniProt Q15699 118-204)
Chain of ALX1 (Homo sapiens, UniProt Q15699 118-204) (Q15699 118-204): as the sequence (Q15699 118-204 L144V) above, with V27L counted along it

[18] = biological target: ALX3 (Homo sapiens, UniProt O95076 139-225, N203S)
Chain of ALX3 (Homo sapiens, UniProt O95076 139-225, N203S) (O95076 139-225 N203S): as the sequence (O95076 139-225 N203Q) above, with Q65S counted along it

[19] = biological target: PROP1 (Homo sapiens, UniProt O75360 56-141)
Chain of PROP1 (Homo sapiens, UniProt O75360 56-141) (O75360 56-141): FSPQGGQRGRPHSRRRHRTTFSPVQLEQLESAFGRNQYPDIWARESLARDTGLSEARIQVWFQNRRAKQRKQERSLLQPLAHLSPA

[20] = biological target: PROP1 (Homo sapiens, UniProt O75360 56-141, F88S)
Chain of PROP1 (Homo sapiens, UniProt O75360 56-141, F88S) (O75360 56-141 F88S): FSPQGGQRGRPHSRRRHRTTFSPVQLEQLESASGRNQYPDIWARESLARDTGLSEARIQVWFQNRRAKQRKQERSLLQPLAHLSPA

Chain of HESX1 (Homo sapiens, UniProt Q9UBX0 95-180) (Q9UBX0 95-180): as the sequence (Q9UBX0 95-180 P111T) above, with T17P counted along it
Chain of HESX1 (Homo sapiens, UniProt Q9UBX0 95-180, R109Q) (Q9UBX0 95-180 R109Q): as the sequence (Q9UBX0 95-180 P111T) above, with R15Q, T17P counted along it
Chain of SHOX (Homo sapiens, UniProt O15266 103-189, R173C) (O15266 103-189 R173C): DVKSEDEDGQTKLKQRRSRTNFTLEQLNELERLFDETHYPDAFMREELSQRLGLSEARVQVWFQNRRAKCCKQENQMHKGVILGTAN
Chain of SHOX (Homo sapiens, UniProt O15266 103-189) (O15266 103-189): as the sequence (O15266 103-189 R173C) above, with C71R counted along it
Chain of HESX1 (Homo sapiens, UniProt Q9UBX0 95-180, R165K) (Q9UBX0 95-180 R165K): as the sequence (Q9UBX0 95-180 P111T) above, with T17P, R71K counted along it

Question: How did the binding signal [1] turn out when CCCAGGCG was run?
Answer: 6.31 upbm affinity estimate (log intensity, higher = more binding, comparable within an allelic series)

Question: And the binding signal [2]?
Answer: 6.92 upbm affinity estimate (log intensity, higher = more binding, comparable within an allelic series)

Question: And the binding signal [3]?
Answer: 6.34 upbm affinity estimate (log intensity, higher = more binding, comparable within an allelic series)

Question: And the binding signal [4]?
Answer: 7.04 upbm affinity estimate (log intensity, higher = more binding, comparable within an allelic series)

Question: What about the binding signal [5] of the same sequence?
Answer: 6.42 upbm affinity estimate (log intensity, higher = more binding, comparable within an allelic series)

Question: What about the binding signal [6] of the same sequence?
Answer: 6.32 upbm affinity estimate (log intensity, higher = more binding, comparable within an allelic series)

Question: And the binding signal [7]?
Answer: 6.49 upbm affinity estimate (log intensity, higher = more binding, comparable within an allelic series)

Question: AATTAGCC was tested. Which binding signal [1] did it give?
Answer: 11.4 upbm affinity estimate (log intensity, higher = more binding, comparable within an allelic series)

Question: And the binding signal [2]?
Answer: 11.9 upbm affinity estimate (log intensity, higher = more binding, comparable within an allelic series)

Question: And the binding signal [8]?
Answer: 12.6 upbm affinity estimate (log intensity, higher = more binding, comparable within an allelic series)

Question: And the binding signal [3]?
Answer: 11.5 upbm affinity estimate (log intensity, higher = more binding, comparable within an allelic series)

Question: And the binding signal [9]?
Answer: 12.1 upbm affinity estimate (log intensity, higher = more binding, comparable within an allelic series)

Question: And the binding signal [10]?
Answer: 11.2 upbm affinity estimate (log intensity, higher = more binding, comparable within an allelic series)

Question: And the binding signal [11]?
Answer: 8.15 upbm affinity estimate (log intensity, higher = more binding, comparable within an allelic series)

Question: And the binding signal [4]?
Answer: 9.22 upbm affinity estimate (log intensity, higher = more binding, comparable within an allelic series)

Question: What about the binding signal [12] of the same sequence?
Answer: 10.8 upbm affinity estimate (log intensity, higher = more binding, comparable within an allelic series)

Question: And the binding signal [13]?
Answer: 12.3 upbm affinity estimate (log intensity, higher = more binding, comparable within an allelic series)

Question: What about the binding signal [5] of the same sequence?
Answer: 8.71 upbm affinity estimate (log intensity, higher = more binding, comparable within an allelic series)

Question: And the binding signal [14]?
Answer: 10.8 upbm affinity estimate (log intensity, higher = more binding, comparable within an allelic series)

Question: What about the binding signal [15] of the same sequence?
Answer: 10.1 upbm affinity estimate (log intensity, higher = more binding, comparable within an allelic series)

Question: And the binding signal [6]?
Answer: 10.2 upbm affinity estimate (log intensity, higher = more binding, comparable within an allelic series)

Question: And the binding signal [16]?
Answer: 9.65 upbm affinity estimate (log intensity, higher = more binding, comparable within an allelic series)

Question: And the binding signal [7]?
Answer: 7.46 upbm affinity estimate (log intensity, higher = more binding, comparable within an allelic series)

Question: And the binding signal [17]?
Answer: 12.4 upbm affinity estimate (log intensity, higher = more binding, comparable within an allelic series)

Question: What about the binding signal [18] of the same sequence?
Answer: 8.23 upbm affinity estimate (log intensity, higher = more binding, comparable within an allelic series)

Question: With AATTAAGC as the sequence, how does the binding signal [1] read?
Answer: 11.5 upbm affinity estimate (log intensity, higher = more binding, comparable within an allelic series)

Question: What about the binding signal [2] of the same sequence?
Answer: 11.9 upbm affinity estimate (log intensity, higher = more binding, comparable within an allelic series)

Question: And the binding signal [8]?
Answer: 12.9 upbm affinity estimate (log intensity, higher = more binding, comparable within an allelic series)

Question: And the binding signal [3]?
Answer: 11.6 upbm affinity estimate (log intensity, higher = more binding, comparable within an allelic series)

Question: And the binding signal [9]?
Answer: 12.2 upbm affinity estimate (log intensity, higher = more binding, comparable within an allelic series)

Question: What about the binding signal [10] of the same sequence?
Answer: 11.6 upbm affinity estimate (log intensity, higher = more binding, comparable within an allelic series)

Question: And the binding signal [11]?
Answer: 8.44 upbm affinity estimate (log intensity, higher = more binding, comparable within an allelic series)

Question: What about the binding signal [4] of the same sequence?
Answer: 9.54 upbm affinity estimate (log intensity, higher = more binding, comparable within an allelic series)

Question: What about the binding signal [12] of the same sequence?
Answer: 11.2 upbm affinity estimate (log intensity, higher = more binding, comparable within an allelic series)

Question: And the binding signal [13]?
Answer: 12.4 upbm affinity estimate (log intensity, higher = more binding, comparable within an allelic series)

Question: And the binding signal [19]?
Answer: 11.2 upbm affinity estimate (log intensity, higher = more binding, comparable within an allelic series)

Question: And the binding signal [5]?
Answer: 9.03 upbm affinity estimate (log intensity, higher = more binding, comparable within an allelic series)

Question: And the binding signal [14]?
Answer: 11 upbm affinity estimate (log intensity, higher = more binding, comparable within an allelic series)

Question: And the binding signal [15]?
Answer: 10.4 upbm affinity estimate (log intensity, higher = more binding, comparable within an allelic series)

Question: And the binding signal [6]?
Answer: 10.5 upbm affinity estimate (log intensity, higher = more binding, comparable within an allelic series)

Question: And the binding signal [16]?
Answer: 9.92 upbm affinity estimate (log intensity, higher = more binding, comparable within an allelic series)

Question: And the binding signal [20]?
Answer: 7.71 upbm affinity estimate (log intensity, higher = more binding, comparable within an allelic series)

Question: What about the binding signal [7] of the same sequence?
Answer: 7.7 upbm affinity estimate (log intensity, higher = more binding, comparable within an allelic series)

Question: And the binding signal [17]?
Answer: 12.2 upbm affinity estimate (log intensity, higher = more binding, comparable within an allelic series)

Question: What about the binding signal [18] of the same sequence?
Answer: 8.49 upbm affinity estimate (log intensity, higher = more binding, comparable within an allelic series)

Question: How did the binding signal [1] turn out when CAATTACG was run?
Answer: 12 upbm affinity estimate (log intensity, higher = more binding, comparable within an allelic series)

Question: What about the binding signal [2] of the same sequence?
Answer: 11.8 upbm affinity estimate (log intensity, higher = more binding, comparable within an allelic series)

Question: What about the binding signal [3] of the same sequence?
Answer: 12.1 upbm affinity estimate (log intensity, higher = more binding, comparable within an allelic series)

Question: What about the binding signal [9] of the same sequence?
Answer: 12.5 upbm affinity estimate (log intensity, higher = more binding, comparable within an allelic series)

Question: And the binding signal [10]?
Answer: 11.2 upbm affinity estimate (log intensity, higher = more binding, comparable within an allelic series)

Question: What about the binding signal [4] of the same sequence?
Answer: 9.27 upbm affinity estimate (log intensity, higher = more binding, comparable within an allelic series)

Question: And the binding signal [12]?
Answer: 10.9 upbm affinity estimate (log intensity, higher = more binding, comparable within an allelic series)

Question: And the binding signal [5]?
Answer: 8.68 upbm affinity estimate (log intensity, higher = more binding, comparable within an allelic series)

Question: What about the binding signal [14] of the same sequence?
Answer: 11 upbm affinity estimate (log intensity, higher = more binding, comparable within an allelic series)

Question: What about the binding signal [6] of the same sequence?
Answer: 10.6 upbm affinity estimate (log intensity, higher = more binding, comparable within an allelic series)

Question: What about the binding signal [7] of the same sequence?
Answer: 7.47 upbm affinity estimate (log intensity, higher = more binding, comparable within an allelic series)

Question: What about the binding signal [17] of the same sequence?
Answer: 12.1 upbm affinity estimate (log intensity, higher = more binding, comparable within an allelic series)

Question: GAAGGCGC was tested. Which binding signal [1] did it give?
Answer: 6.55 upbm affinity estimate (log intensity, higher = more binding, comparable within an allelic series)

Question: And the binding signal [2]?
Answer: 7.24 upbm affinity estimate (log intensity, higher = more binding, comparable within an allelic series)

Question: And the binding signal [3]?
Answer: 6.36 upbm affinity estimate (log intensity, higher = more binding, comparable within an allelic series)

Question: And the binding signal [4]?
Answer: 7.21 upbm affinity estimate (log intensity, higher = more binding, comparable within an allelic series)

Question: What about the binding signal [5] of the same sequence?
Answer: 6.47 upbm affinity estimate (log intensity, higher = more binding, comparable within an allelic series)

Question: And the binding signal [6]?
Answer: 6.47 upbm affinity estimate (log intensity, higher = more binding, comparable within an allelic series)

Question: And the binding signal [7]?
Answer: 6.58 upbm affinity estimate (log intensity, higher = more binding, comparable within an allelic series)

Question: For CCAATTAC, which binding signal [1] is on record?
Answer: 12.8 upbm affinity estimate (log intensity, higher = more binding, comparable within an allelic series)

Question: And the binding signal [2]?
Answer: 12.2 upbm affinity estimate (log intensity, higher = more binding, comparable within an allelic series)

Question: What about the binding signal [8] of the same sequence?
Answer: 13.1 upbm affinity estimate (log intensity, higher = more binding, comparable within an allelic series)

Question: What about the binding signal [3] of the same sequence?
Answer: 12.9 upbm affinity estimate (log intensity, higher = more binding, comparable within an allelic series)

Question: And the binding signal [9]?
Answer: 12.8 upbm affinity estimate (log intensity, higher = more binding, comparable within an allelic series)

Question: And the binding signal [10]?
Answer: 11.8 upbm affinity estimate (log intensity, higher = more binding, comparable within an allelic series)

Question: What about the binding signal [11] of the same sequence?
Answer: 8.39 upbm affinity estimate (log intensity, higher = more binding, comparable within an allelic series)

Question: And the binding signal [4]?
Answer: 9.4 upbm affinity estimate (log intensity, higher = more binding, comparable within an allelic series)

Question: And the binding signal [12]?
Answer: 11.4 upbm affinity estimate (log intensity, higher = more binding, comparable within an allelic series)

Question: And the binding signal [13]?
Answer: 12.5 upbm affinity estimate (log intensity, higher = more binding, comparable within an allelic series)

Question: And the binding signal [19]?
Answer: 11.5 upbm affinity estimate (log intensity, higher = more binding, comparable within an allelic series)

Question: And the binding signal [5]?
Answer: 9.36 upbm affinity estimate (log intensity, higher = more binding, comparable within an allelic series)

Question: And the binding signal [14]?
Answer: 11.7 upbm affinity estimate (log intensity, higher = more binding, comparable within an allelic series)

Question: And the binding signal [15]?
Answer: 10.6 upbm affinity estimate (log intensity, higher = more binding, comparable within an allelic series)

Question: And the binding signal [6]?
Answer: 11.3 upbm affinity estimate (log intensity, higher = more binding, comparable within an allelic series)

Question: And the binding signal [16]?
Answer: 9.97 upbm affinity estimate (log intensity, higher = more binding, comparable within an allelic series)

Question: What about the binding signal [20] of the same sequence?
Answer: 7.57 upbm affinity estimate (log intensity, higher = more binding, comparable within an allelic series)

Question: What about the binding signal [7] of the same sequence?
Answer: 7.75 upbm affinity estimate (log intensity, higher = more binding, comparable within an allelic series)

Question: And the binding signal [17]?
Answer: 12.5 upbm affinity estimate (log intensity, higher = more binding, comparable within an allelic series)

Question: What about the binding signal [18] of the same sequence?
Answer: 8.51 upbm affinity estimate (log intensity, higher = more binding, comparable within an allelic series)
